Gli-Sufu block – blocks Gli-Sufu signaling in a luciferase reporter | inhibition, % at 5 µM | 340,000 compounds, 0.74% hits | Sufu-KO-LIGHT fibroblasts, Gli luciferase reporter luminescence | AID 588413;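 active = inhibition above about 55%, limit read from the data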
SRC1 inh – human NCOA1 inhibition | HEK293 GAL4-SRC1 luciferase reporter, luminescence | inhibition, % at 3.6 µM | 360,000 compounds, 0.12% hits | AID 588354;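 active = inhibition above the campaign mean plus 3 SD, with each screening campaign given its own cutoff, cut at about 60% in these data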
NR2F2 inh – NR2F2 (human) inhibition, primary screen. HEK293T NGFI-A luciferase reporter, luminescence. inhibition, % at 8.6 µM. 370,000 compounds, 0.7% hits. P24468;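 active = inhibition above a per-plate cutoff, mean inhibition of test wells between control levels plus 3 SD, cut at about 38% in these data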;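 also: cells cotransfected with COUP-TFII expression vector driving the NGFI-A reporter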
NCOA2 inhibitor – inhibits human steroid receptor coactivator 2 | Q15596 | HEK293 GAL4-SRC2 luciferase reporter, luminescence | inhibition, % at 9 µM | 370,000 compounds, 0.17% hits | AID 651957;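 active = inhibition above the mean inhibition of all tested compounds plus 3 SD, set per campaign, cut at about 52% in these data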
LRH-1 inv ag – NR5A2 inverse agonism in reporter assay; inhibition, % at 3.6 µM; AID 602396; 360,000 compounds, 0.13% hits; O00482; HEK293T StAR-luciferase reporter, LRH-1 transfected, 24 h;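 active = inhibition above the mean inhibition of all tested compounds plus 3 SD, cut at about 73% in these data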
SRC3 inh – inhibitors of human steroid receptor coactivator 3 (SRC3) | HEK293 GAL4-SRC3 luciferase reporter, luminescence | inhibition, % at 3.6 µM | 360,000 compounds, 0.17% hits | AID 588352;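 active = inhibition above a per-campaign cutoff, the mean of all compounds plus 3 SD, cut at about 60% in these data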;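 also: higher means less SRC3-driven luciferase light from the GAL4 reporter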
Target sequence (Q9Y6Q9 whole entry, looked up, the tested form may be a part): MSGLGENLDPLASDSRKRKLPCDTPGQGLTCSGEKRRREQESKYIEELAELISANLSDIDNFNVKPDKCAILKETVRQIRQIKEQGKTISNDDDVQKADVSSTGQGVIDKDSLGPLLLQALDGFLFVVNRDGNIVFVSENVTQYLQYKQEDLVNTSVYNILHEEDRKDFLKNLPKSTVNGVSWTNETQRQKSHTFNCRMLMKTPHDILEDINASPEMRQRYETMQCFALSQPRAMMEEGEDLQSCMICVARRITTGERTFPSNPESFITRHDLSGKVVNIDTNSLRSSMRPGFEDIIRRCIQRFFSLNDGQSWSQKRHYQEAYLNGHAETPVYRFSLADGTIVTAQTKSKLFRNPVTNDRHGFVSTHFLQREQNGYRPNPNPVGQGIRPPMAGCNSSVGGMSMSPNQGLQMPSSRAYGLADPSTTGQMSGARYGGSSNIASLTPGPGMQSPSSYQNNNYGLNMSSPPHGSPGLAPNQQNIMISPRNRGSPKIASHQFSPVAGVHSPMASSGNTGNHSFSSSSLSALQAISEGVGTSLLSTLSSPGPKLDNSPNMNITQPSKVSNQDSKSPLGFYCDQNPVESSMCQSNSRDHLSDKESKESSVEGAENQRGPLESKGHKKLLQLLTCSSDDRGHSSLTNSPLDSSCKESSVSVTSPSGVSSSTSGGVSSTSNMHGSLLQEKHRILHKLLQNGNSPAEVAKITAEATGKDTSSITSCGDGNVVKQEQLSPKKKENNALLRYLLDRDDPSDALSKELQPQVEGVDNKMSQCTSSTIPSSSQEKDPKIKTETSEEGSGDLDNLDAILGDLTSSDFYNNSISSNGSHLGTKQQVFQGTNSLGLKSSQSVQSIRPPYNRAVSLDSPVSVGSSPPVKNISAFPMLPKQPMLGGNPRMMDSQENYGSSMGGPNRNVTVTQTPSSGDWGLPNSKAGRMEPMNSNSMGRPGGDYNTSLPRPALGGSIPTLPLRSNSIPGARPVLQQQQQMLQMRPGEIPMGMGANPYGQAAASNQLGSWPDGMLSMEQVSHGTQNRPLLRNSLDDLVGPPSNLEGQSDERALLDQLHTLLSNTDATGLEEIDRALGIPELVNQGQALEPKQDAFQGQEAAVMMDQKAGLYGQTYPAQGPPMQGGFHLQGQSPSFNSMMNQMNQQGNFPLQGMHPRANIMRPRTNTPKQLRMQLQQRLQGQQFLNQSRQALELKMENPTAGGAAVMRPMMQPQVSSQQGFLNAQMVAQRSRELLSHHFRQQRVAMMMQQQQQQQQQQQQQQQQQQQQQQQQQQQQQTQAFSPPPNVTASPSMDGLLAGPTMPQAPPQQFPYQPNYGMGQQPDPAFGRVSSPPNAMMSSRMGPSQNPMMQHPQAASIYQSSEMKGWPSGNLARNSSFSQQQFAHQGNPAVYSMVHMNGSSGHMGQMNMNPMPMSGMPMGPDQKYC
Gli antag conf – Gli-SUFU antagonism confirmation, single concentration; shares compounds with Gli-Sufu block; Sufu-KO-LIGHT cells, Gli luciferase reporter, luminescence; inhibition, % at 5 µM; 2,500 compounds, 40% hits;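 active = mean inhibition at 5 µM reaching about 45%, limit read from the data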
Gli cytotox – counter-screen for Gli-SUFU antagonists: cytotoxicity; shares compounds with Gli-Sufu block; Sufu-KO-LIGHT cells cytotoxicity, ATP luminescence; cytotoxicity, % at 5 µM; 2,500 compounds, 32% hits;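 active = mean cytotoxicity at 5 µM above about 25%, limit read from the data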;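 also: cells exposed to compound overnight for roughly 16 to 18 hours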
Wnt3a counter – Wnt3a reporter inhibition counter-screen | inhibition, % at 6.25 µM | Wnt-LIGHT cells, Wnt3a-driven luciferase reporter, luminescence | 2,500 compounds, 20% hits | shares compounds with Gli-Sufu block;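 active = mean inhibition above about 25%, limit read from the data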
Large screens that a line does not name were inactive (follow-up assays come after a bar, where shown). Shown are actives, neighbours in structure and some others; about 1.2% of the full set was active somewhere.

O=C(Cn1c(-c2cncs2)nc2ccccc21)N1CCCCC1	none (no result: Gli-Sufu block, SRC1 inh, LRH-1 inv ag, SRC3 inh)
COc1cc(/C=C2/NC(=O)N(c3cccc(Cl)c3)C2=O)ccc1O	Gli-Sufu block 75.0 | Gli antag conf 80.2 | Gli cytotox inactive | Wnt3a counter 45.8
CCCC(C)C(=O)Nc1nc(C)c(-c2csc(Nc3ccc(Cl)cc3)n2)s1 (stereo not drawn)	none | Gli antag conf 60 | Gli cytotox inactive | Wnt3a counter inactive
O=C(NCc1ccccc1)[C@@H]1CCCN1C(=O)[C@H]1CCCN1C(=O)c1ccc(OC(F)(F)F)cc1	none (no result: Gli-Sufu block, SRC1 inh, LRH-1 inv ag, SRC3 inh)
CCOc1cc(C(=O)OCc2cccc(OC)c2OC)ccc1OCC(=O)N1CCOCC1	Gli-Sufu block 71 | Gli antag conf inactive | Gli cytotox inactive | Wnt3a counter inactive
COc1ccc(CNC(=O)CCCn2ccc3cc(S(=O)(=O)N4CCCC4)ccc32)cc1	Gli-Sufu block 59.3 | Gli antag conf inactive | Gli cytotox 26.6 | Wnt3a counter inactive
COC(=O)c1[nH]c2c(c1C)C(=O)CC(c1ccccc1)C2 (stereo not drawn)	Gli-Sufu block 56.9 | Gli antag conf 51.7 | Gli cytotox 53.4 | Wnt3a counter inactive
CCCCOCCCNC(=O)C[C@H]1C[C@@]2(C(=O)OC)C(=C[C@H](C(C)C)O[C@@H]2C2CC2)N(Cc2cccc3ccccc23)C1=O	none (no result: Gli-Sufu block, SRC1 inh, LRH-1 inv ag, SRC3 inh)
COc1cccc(CN(C)CC2CCCN(CCc3ccccc3C)C2)c1 (stereo not drawn)	Gli-Sufu block 61 | Gli antag conf inactive | Gli cytotox inactive | Wnt3a counter inactive
c1ccc(COCCc2cn(Cc3ccccc3)c3ccccc23)cc1	none (no result: Gli-Sufu block, SRC1 inh, LRH-1 inv ag, SRC3 inh)
CN(/N=C\c1ccc(O)c(O)c1)c1nc(-c2ccccc2)cc(-c2ccccc2)n1	Gli-Sufu block 90 | Gli antag conf 82 | Gli cytotox 26 | Wnt3a counter 89
CCO[C@H]1OC(C(=O)N2CCOCC2)=C[C@@H](C2CC2)[C@@H]1CCCO	Gli-Sufu block 98.7 | Gli antag conf inactive | Gli cytotox inactive | Wnt3a counter inactive
CCCC[C@H]1C2CC(OC(=O)NCCCc3ccccc3)C(C2)[C@H]2CCCCN21 (stereo partly drawn)	none (no result: Gli-Sufu block, SRC1 inh, LRH-1 inv ag, SRC3 inh)
COc1ccc(Nc2ncc(C(=O)N3CCN(Cc4ccccc4)CC3)c3ccccc23)cc1	Gli-Sufu block 99 | Gli antag conf inactive | Gli cytotox inactive | Wnt3a counter inactive
Cc1cc(-c2n[nH]c(=S)n2N=Cc2cccc(OCc3ccccc3)c2)n[nH]1	none (no result: Gli-Sufu block, SRC1 inh, LRH-1 inv ag, SRC3 inh)
COc1cc(Nc2c3ccccc3nc3ccccc23)cc(OC)c1OC	Gli-Sufu block 61 | Gli antag conf inactive | Gli cytotox inactive | Wnt3a counter inactive
CC(=O)c1c(C)oc2c1C(=O)c1ccccc1C2=O	none
COC(=O)[C@]12C[C@H](CC(=O)N3CCN(C(=O)C4CC4)CC3)C(=O)N(Cc3ccccc3)C1=C[C@H](C(C)(C)C)O[C@@H]2C	none (no result: Gli-Sufu block, SRC1 inh, LRH-1 inv ag, SRC3 inh)
Cc1cc(C)cc(-c2nnc(SCc3ccc(C(=O)O)cc3)o2)c1	none
COc1ccc(O)c(C(=O)c2cnc3c(c2)c(=O)[nH]c(=O)n3C)c1	Gli-Sufu block 57 | Gli antag conf inactive | Gli cytotox inactive | Wnt3a counter 33
CC(=O)OCC(COC(C)=O)(CN1C(=O)c2ccccc2C1=O)CN1C(=O)c2ccccc2C1=O	none (no result: Gli-Sufu block, SRC1 inh, LRH-1 inv ag, SRC3 inh)
COc1cccc(Cn2cc(COC(=O)N(C)Cc3ccccc3)nn2)c1	none (no result: Gli-Sufu block, SRC1 inh, LRH-1 inv ag, SRC3 inh)
NC(=S)NNc1ccnc2cc(Cl)ccc12	none
COc1ccc(N2CCN(C(=O)c3ccc(CS(=O)(=O)c4ccc(OC)cc4)o3)CC2)cc1	none
COC(=O)[C@]12C[C@H](CC(=O)N3CCC(c4ccccc4)CC3)C(=O)N(CCC3=CCCCC3)C1=C[C@H](C1CCCC1)O[C@@H]2C	none (no result: Gli-Sufu block, SRC1 inh, LRH-1 inv ag, SRC3 inh)
CCOC(=O)CCCNC(=O)OC1CCC12CCC(c1ccccc1)CC2 (stereo not drawn)	none (no result: Gli-Sufu block, SRC1 inh, LRH-1 inv ag, SRC3 inh)
O=C(Nc1ccccc1C(=O)O)c1ccc(Cl)c(S(=O)(=O)N2CCOCC2)c1	none
COc1cc2c(cc1NC(=O)CSc1nnc(-c3ccccc3C)n1Cc1ccco1)oc1ccccc12	none (no result: Gli-Sufu block, SRC1 inh, LRH-1 inv ag, SRC3 inh)
CSCCC(NS(=O)(=O)c1ccc(Cl)cc1)C(=O)OCC(=O)NC1CC1 (stereo not drawn)	none
COC[C@@H]1CCCN1c1ccc2c(c1)OCCCN(C1CC1)S2(=O)=O	none (no result: Gli-Sufu block, SRC1 inh, LRH-1 inv ag, SRC3 inh)
CCCCCCCCN1C(=O)[C@@H](CC(=O)NCCCCc2ccccc2)C[C@@]2(C(=O)OC)C1=C[C@H](C1CCCC1)O[C@@H]2C	none (no result: Gli-Sufu block, SRC1 inh, LRH-1 inv ag, SRC3 inh)
Cc1cc(/C=N/n2cnnc2)c(C)n1-c1ccc(OCc2ccc(F)cc2)cc1	Gli-Sufu block 74 | Gli antag conf 74 | Gli cytotox 28 | Wnt3a counter inactive
Clc1ccc(-n2cc(-c3ccc(Br)cc3)[n+]3c2CCCCC3)cc1	none | Gli antag conf 68 | Gli cytotox 26 | Wnt3a counter inactive
COC(=O)C1=C(CN2CCc3ccccc32)NC(=O)NC1c1cc(C)ccc1C (stereo not drawn)	none
COC(=O)[C@@H]1C[C@@]2(c3ccccc3)c3ccccc3N(S(=O)(=O)c3ccccc3)[C@H]2N1C(=O)CNC/C=C(\C)CCC=C(C)C	none (no result: Gli-Sufu block, SRC1 inh, LRH-1 inv ag, SRC3 inh)
Cc1cc(C(=O)CN2CCC(C)CC2)c(C)n1-c1ccccc1F	Gli-Sufu block 70 | Gli antag conf 76 | Gli cytotox 34 | Wnt3a counter 83
O=C(NCCCN1CCOCC1)c1ccccc1	Gli-Sufu block 61 | Gli antag conf inactive | Gli cytotox inactive | Wnt3a counter inactive
N/C(=N\OC(=O)c1ccccc1)c1ccccn1	none
CC(C)c1ccc(C(O)c2cnc(C(C)C)n2C)cc1 (stereo not drawn)	Gli-Sufu block 95 | Gli antag conf inactive | Gli cytotox inactive | Wnt3a counter inactive
COc1ccc(Cc2nnc(N/N=C/c3ccc(O)cc3)[nH]c2=O)cc1OC	Gli-Sufu block 82.0, NCOA2 inhibitor 52.7, SRC3 inh 69.1 | Gli antag conf 84.8 | Gli cytotox 28.7 | Wnt3a counter 73.3
CCOc1ccc(-n2c(-c3ccc(Cl)cc3)c[n+]3c2SCC3)cc1	Gli-Sufu block 77.9 | Gli antag conf 74.4 | Gli cytotox 30.1 | Wnt3a counter inactive
C[C@@H]1CCN(C2CC2)S(=O)(=O)c2ccc(N3CCC[C@H]3C)cc2O1	none (no result: Gli-Sufu block, SRC1 inh, LRH-1 inv ag, SRC3 inh)
CC(Oc1ccc(Br)cc1Br)C(=O)Nc1cccnc1Cl (stereo not drawn)	none | Gli antag conf inactive | Gli cytotox inactive | Wnt3a counter inactive
N#CC1C=Cc2ccccc2N1C(=O)c1ccccc1 (stereo not drawn)	none
O=C(c1cccc(S(=O)(=O)N2CCN(c3ccccc3)CC2)c1)N1CCCC(C(F)(F)F)C1 (stereo not drawn)	none | Gli antag conf 56.7 | Gli cytotox inactive | Wnt3a counter inactive
